In PubChem BioAssay AID624483 (NMMLSC, 2012):
Among all 360,000 compounds or so, about 11,000 (3.1%) were called active. Roughly 2% stayed inconclusive and do not appear here. The sample holds actives, similar compounds and a random draw of the others, so the mix is not that of the screen. Unmarked numbers belong to inactive results. Cut-off read from the data, not from the text of the source: active = fluorescence intensity above about 16000; inconclusive = no clear call, values can overlap the other calls; inactive = below that.

Assay: counter-screen for toxin protease inhibitors: compound fluorescence, primary screen, artefact control for toxin protease inhibitor project, biochemical, multiplex microsphere, HTS (AID 624483)
Conditions: compound autofluorescence counterscreen, microsphere flow cytometry; stronger effect = higher value

Row | SMILES | fluorescence intensity
1 | CCn1c(CSc2nc(C)cc(C)n2)nnc1SCC(N)=O | 4570
2 | O=C(CCC(=O)NNc1nc2ccccc2c2nc(-c3ccccc3)nn12)NCCCN1CCCC1=O | 2420
3 | O=C(CN1CCN(c2ccc(F)cc2)CC1)Nc1cccc(C(F)(F)F)c1 | 2100
4 | O=C(NCc1ccccc1)C1c2ccccc2OCC(=O)N1CCCN1CCOCC1 (stereo unspecified) | 4950
5 | CC(C)Oc1ccc(CN2CCC2(C)C(=O)NCc2ccc(C(F)(F)F)cc2)cc1 (stereo unspecified) | 4110
6 | Cn1nnnc1SCC(=O)N1CCN(C(c2ccccc2)c2ccccc2)CC1 | 3570
7 | CCOC(=O)c1cc(-c2nnc(-c3cc(OC)c(OC)c(OC)c3)o2)c(C)nc1C | 3800
8 | CN(C)c1ccc(N/C=C/C(=O)C(F)(F)F)cc1 | 3470
9 | CC(=O)NC(c1ccccc1)c1nc(-c2ccccc2C)cs1 (stereo unspecified) | 3560
10 | COc1ccc(CCn2c(O)c(C=NCCCn3ccnc3)c(=O)[nH]c2=O)cc1OC | 22700 (active)
11 | COc1ccc(S(=O)(=O)N2CCC(C(=O)N3CCc4ccccc4C3)CC2)cc1OC | 18500 (active)
12 | O=C1CCCC(O)=C1N=Nc1ccc2ncsc2c1 | 2580
13 | CCOC(=O)C1C(c2ccc(OC)c(OC)c2)c2c([nH][nH]c2=O)CC1(C)O (stereo unspecified) | 4630
14 | O=c1ccc(S(=O)(=O)N2CCCC2)cn1Cc1nc(-c2ccccc2)no1 | 3920
15 | CCCCNC(=O)c1nc(C2CCN(S(=O)(=O)c3ccc(F)c(F)c3)CC2)oc1-c1cccc(C(F)(F)F)c1 | 5910
16 | Cc1ccc2c(O)c(Cc3ccccc3)c(=O)[nH]c2n1 | 3740
17 | CS(=O)(=O)N(Cc1ccc(Cl)cc1)c1ccc(C(=O)NCCSCc2ccco2)cc1 | 10900
18 | COC(=O)C(C)Oc1ccc2c(-c3cccc([N+](=O)[O-])c3)cc(=O)oc2c1 (stereo unspecified) | 21200 (active)
19 | CCOc1ccc2[nH]c(=S)sc2c1 | 5910
20 | O=C(CSc1nnc(-c2c[nH]c3ccccc23)o1)c1ccccc1 | 7930
21 | CCOC(=O)CC1=C(C(=O)OCC)C2(C(=O)N1)C(C(=O)OC)=C(N)Oc1ccccc12 (stereo unspecified) | 4280
22 | CC1(C)CC(N(Cc2ccccc2)C(=O)Cc2ccccc2)CCO1 (stereo unspecified) | 4030
23 | CCC(C(=O)N1CCN(S(=O)(=O)c2sc(C(=O)O)c(C)c2C(=O)O)CC1)c1ccccc1 (stereo unspecified) | 9090

Row | SMILES | fluorescence intensity
24 | CCOC(=O)C(Sc1ncc(C#N)c(N)n1)C(C)C (stereo unspecified) | 2490
25 | CCn1c(CSc2ncccn2)nnc1SCC(=O)N1c2ccccc2CC1C (stereo unspecified) | 23500 (active)
26 | Cc1oc2c(c1C(=O)N1CCOCC1)C(=O)c1ccccc1C2=O | 5580
27 | CCCC(=O)Nc1cccc(NC(=S)NC(=O)C(C)Oc2ccc(Cl)cc2Cl)c1 (stereo unspecified) | 2030
28 | O=C(OCC#CCSc1nnc(-c2ccncc2)o1)c1sc2ccccc2c1Cl | 2840
29 | CCc1ccccc1NC(=O)CSc1nnc(-c2ccncc2)o1 | 4930
30 | CCOC(=O)C1CCCN(C(=O)c2cc(-c3cccs3)oc2C)CC1 (stereo unspecified) | 2870
31 | N#Cc1c(N)nc2c(c1N)CC(C(F)(F)F)O2 (stereo unspecified) | 4380
32 | CCCNC(=O)C1(C)CCCN(C(=O)c2oc3ccccc3c2C)C1 (stereo unspecified) | 3630
33 | CC(C)C1CC2=C(C(=O)OC(C)(C)O2)C(c2ccc(F)cc2)O1 (stereo unspecified) | 5880
34 | Fc1cnc(N2CCOCC2)nc1NCc1ccccc1 | 19200 (active)
35 | Cn1c2c(c(=O)n(C)c1=O)[C@@H]1c3c(ccc4ccccc34)OC[C@@H]1CO2 | 3510
36 | COC(=O)c1sc2ncccc2c1OCc1ccc(Cl)cc1Cl | 23500 (active)
37 | COCCn1c(C)cc(C2=NNC(=Nc3ccc(F)cc3)SC2)c1C | 20800 (active)
38 | CCNc1nc(NC(C)C)nc(N2CC(=O)N(CC(=O)OCC)C2=N)n1 | 10500
39 | COC(=O)CNC(=O)c1ccc2c(c1)S(=O)(=O)c1ccccc1C2=O | 2970
40 | NCCCNC(=S)NCCCN(Cc1ccc(Cl)cc1)c1ccc(Br)cn1 | 3820
41 | CC1CC(C)CN(CC(=O)N2c3ccccc3CCc3ccccc32)C1 (stereo unspecified) | 17600 (active)
42 | COc1ccc(C2=NOC(C(=O)NCc3ccco3)C2)cc1OC (stereo unspecified) | 21200 (active)
43 | CSc1ccc(CNC(=O)C2(C)CCCN2C)cc1 (stereo unspecified) | 3920
44 | Cc1ccc(-c2cnc(C(O)c3cccc(C)c3C)[nH]2)cc1 (stereo unspecified) | 3860
45 | CC1=C(C(=O)Nc2ccc(Cl)cc2)C(c2ccco2)NC(=O)N1 (stereo unspecified) | 21000 (active)
46 | O=C(c1ccc(C(F)(F)F)cc1)N1CCC(=O)N([C@H](COCc2ccccc2)Cc2ccccc2)CC1 | 5850

Row | SMILES | fluorescence intensity
47 | COc1ccc(/C=C/C(=O)Nc2c(C)nn(C)c2C)cc1COc1ccc(Br)cc1 | 8730
48 | O=C(NC(c1ccc(-c2ccccc2)cc1)c1cnccn1)C1CCN(CCOc2ccc(Cl)cc2Cl)CC1 (stereo unspecified) | 4380
49 | Cc1cc(Br)cn2c(Cc3cccc(F)c3)c(-c3cccc(Br)c3)nc12 | 5680
50 | Cc1nc2nc(SCC(=O)Nc3cccc(F)c3)[nH]c2cc1Br | 5340
51 | CCCc1cc(=O)oc2c(C)c(OCC(=O)Nc3ccccn3)ccc12 | 4420
52 | CCc1nc2ccc(C(=O)Nc3ccc(OC)c(OC)c3)cn2c1N(C)C(=O)c1cccc(OC)c1 | 3840
53 | COc1cccc(C(NC(C)=O)c2nc(-c3ccccc3OC)cs2)c1 (stereo unspecified) | 3680
54 | COC(=O)[C@@]1(Cc2ccc(OC)cc2)[C@H]2c3cc(C(=O)N4CCCC4)n(Cc4ccc(OC(F)(F)F)cc4)c3C[C@H]2CN1C(=O)c1ccccc1 | 5540
55 | O=C(NCc1ccc(F)cc1)C1CCC(CNc2c(N3CCOCC3)c(=O)c2=O)CC1 (stereo unspecified) | 4840
56 | CCSc1ccccc1C(=O)NCc1ccc(OC)cc1 | 24300 (active)
57 | O=S1(=O)C[C@@H](N2CCN(CCO)CC2)[C@H](COCc2ccccc2)N1 | 4260
58 | CC1CCC(NS(=O)(=O)c2ccc3c(c2)n(C)c(=O)c(=O)n3C)CC1 (stereo unspecified) | 22600 (active)
59 | CN(C)CCNC(=O)c1cccc(-c2cnc3c(NC=O)cc(-c4cccc(C(F)(F)F)c4)cn23)c1 | 3700
60 | Cc1c(NC(=O)c2cc(-c3ccc(Br)cc3)on2)c(=O)n(-c2ccccc2)n1C | 5870
61 | Cc1onc(-c2ccccc2)c1C(=O)N1CCN(S(=O)(=O)c2ccccc2C(F)(F)F)CC1 | 3570
62 | COc1ccc2c(Cl)c(-c3nnco3)sc2c1 | 3460
63 | CN(Cc1nc2ccccc2c(=O)[nH]1)Cc1cc(=O)oc2ccc3ccccc3c12 | 10600
64 | COc1ccc(-n2nnnc2SCc2nc(N)nc(N3CCOCC3)n2)cc1 | 2520
65 | CCc1c(C)nc2ncnn2c1N1CCC(C(=O)NCc2ccc3c(c2)OCO3)CC1 | 20900 (active)
66 | CCn1c(CSc2nncn2-c2ccc(OC)cc2)nc2cc(S(=O)(=O)N(C)C)ccc21 | 20000 (active)
67 | COc1cccc(-c2cnc3c(NC(C)=O)cc(-c4cccc(NC(C)=O)c4)cn23)c1 | 3610
68 | N/C(=N\OC(=O)CCC1CCCCC1)c1ccccn1 | 16300 (active)
69 | CC1(C(=O)NS(=O)(=O)c2ccc(C#N)cc2)CCN1C(=O)CC1CCCC1 (stereo unspecified) | 3000

Row | SMILES | fluorescence intensity
70 | COc1cc(CCN=Cc2ccccc2O)c([N+](=O)[O-])cc1OC | 6170
71 | COc1ccc(C2=Nc3ccccc3NC(=O)C2N(C(=O)c2cc3ccccc3[nH]2)c2ccccc2)cc1 (stereo unspecified) | 6050
72 | CC(C)CCSc1ncnc2c1oc1nc3c(cc12)COC(C)(C)C3 | 23900 (active)
73 | CCOC(=O)c1c(-c2ccccc2)oc2cc(Br)c(O)c(C=O)c12 | 3500
74 | CCC(=O)N1CCC(C)(C(=O)Nc2cc(OC)c(OC)c(OC)c2)C1 (stereo unspecified) | 3060
75 | COc1ccc(CCC(C)N2CCc3ccccc3C2)cc1 (stereo unspecified) | 3950
76 | CC(=O)c1cccc(-c2cnc3c(NC=O)cc(-c4ccccc4Oc4ccccc4)cn23)c1 | 2970
77 | CC(=O)C1=C(C)NC(=O)NC1c1ccc2c(c1)OCO2 (stereo unspecified) | 4750
78 | CC(=O)Nc1ccc(S(=O)(=O)NC2(C(F)(F)F)C(=O)Nc3c2c(=O)[nH]c(=O)n3Cc2ccccc2)cc1 (stereo unspecified) | 2630
79 | O=C(CNC(=O)c1ccccc1F)c1ccc(Br)cc1 | 4100
80 | COC(=O)c1sccc1NC(=O)CC1C(=O)NCCN1C(=O)Nc1ccc(F)cc1F (stereo unspecified) | 6320
81 | COC(=O)c1ccc(COC(=O)c2c(C)nn(Cc3ccccc3Cl)c2Cl)o1 | 10900
82 | Cn1c(=O)c2c(nc(N3CCCCCC3)n2CC(O)COc2ccc(Cl)cc2)n(C)c1=O (stereo unspecified) | 21800 (active)
83 | COCCNCCOCCOc1cccc(OC)c1 | 2470
84 | Cc1cc(C(=O)Nc2nnc(C3CC3)s2)c(C)s1 | 5450
85 | Cn1cc(CCC(=O)NC2CC2)c2ccccc21 | 3960
86 | COc1ccc(NC(=O)C(Br)C(C)C)cc1 (stereo unspecified) | 3200
87 | CCOC(=O)C1=C(CN2CCc3ccccc32)NC(=O)NC1c1ccc(Cl)cc1 (stereo unspecified) | 23500 (active)
88 | CCOC(=O)c1c(CN2CCOCC2)n(-c2ccccc2)c2ccc(O)cc12 | 16500 (active)
89 | Cc1cc(C)cc(NC(=O)CN2C(=O)c3ccccc3C2=O)c1 | 4110
90 | CN(Cc1nc2ccccc2s1)C(=O)c1ccc(F)cc1 | 3850
91 | O=C1C(Cl)=C(N2CCOCC2)C(=O)N1c1ccccc1 | 5720
